# In PubChem BioAssay:
# Active and inactive are the calls of the source. Unless noted, how the calls were made is not given here.
# Columns and labels:
# [1] = test system: Wnt5a (protein binding on small-molecule microarray); experiment: Wnt5a binders on small-molecule microarray, primary screen, biophysical, 635/667 nm fluorescence (AID 1142); settings: 635 nm fluorescence, higher = more signal;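 further: fluorescence read at 667 nm with signal to noise per printed feature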
# [2] = cell viability in Huh7 cells, primary screen, cytotoxicity control for HCV replication inhibitor project, CellTiter-Glo luminescence, basal, 48 h (AID 1143); settings: Huh7 HCV replicon, higher = more signal, called active from +8 up or from −8 down;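 further: Huh7 hepatoma cells carrying a hepatitis C replication reporter with no stimulus; test concentration not given here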
# [3] = P. aeruginosa biofilm formation inhibitors, primary screen, PAO1 strain, BacTiter-Glo luminescence, LB-PBS (AID 1144); settings: 12 h, higher = more signal
# [4] = CREB reporter modulators without forskolin, primary screen, cell-based, PC12, CRE-LacZ reporter, unstimulated (AID 1145); settings: no forskolin, luminescence, 4.5 h, higher = more signal, called active from +8 up or from −8 down
# [5] = CREB reporter modulators under forskolin, primary screen, cell-based, PC12, CRE-LacZ reporter, forskolin-stimulated (AID 1146); settings: luminescence, 4.5 h, higher = more signal, called active from +8 up or from −8 down;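 further: PC12 cells with 6xCRE LacZ reporter stimulated by forskolin 10 µM; beta-galactosidase reporter signal reflecting CREB driven transcription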
# [6] = biological target: Streptavidin (Streptomyces avidinii) (UniProt P22629); experiment: streptavidin binders on small-molecule microarray, primary screen, artefact control for SMM compound annotation, biophysical, 635/667 nm fluorescence (AID 1147); settings: streptavidin binding, higher = more signal;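 further: signal reflects streptavidin binding to arrayed compounds as a control protein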
# Sequence of Streptavidin (Streptomyces avidinii) (P22629 whole entry, looked up): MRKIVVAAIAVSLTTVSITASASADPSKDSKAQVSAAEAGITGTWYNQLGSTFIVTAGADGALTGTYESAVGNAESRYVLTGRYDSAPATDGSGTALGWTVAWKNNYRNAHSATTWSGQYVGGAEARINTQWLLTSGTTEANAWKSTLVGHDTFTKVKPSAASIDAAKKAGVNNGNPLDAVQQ
# [7] = small-molecule binders of probe aInhba, primary screen, biochemical, small-molecule microarray, 635/667 nm fluorescence (AID 1148); settings: higher = more signal;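 further: score merges 667nm spot fluorescence with signal-to-noise for antibody binding to printed compounds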
# Torsin-1A (Homo sapiens) [8] = biological target: Torsin-1A (Homo sapiens) (UniProt O14656); experiment: torsin A binders from cell lysate, primary screen, small-molecule microarray, wild-type, 635/667 nm (AID 1149); settings: COS7 hTOR1A-WT lysate, 635 nm fluorescence, higher = more signal
# Sequence of Torsin-1A (Homo sapiens) (O14656 whole entry, looked up): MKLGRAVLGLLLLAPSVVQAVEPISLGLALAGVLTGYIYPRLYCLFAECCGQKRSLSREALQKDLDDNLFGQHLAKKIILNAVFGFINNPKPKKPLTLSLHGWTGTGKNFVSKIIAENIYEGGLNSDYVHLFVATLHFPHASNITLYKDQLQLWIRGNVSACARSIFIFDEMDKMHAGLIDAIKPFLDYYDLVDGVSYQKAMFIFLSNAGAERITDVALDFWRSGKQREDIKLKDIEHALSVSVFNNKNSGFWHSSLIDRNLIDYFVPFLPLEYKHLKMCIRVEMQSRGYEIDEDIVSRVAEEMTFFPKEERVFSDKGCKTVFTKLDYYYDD
# Torsin-1A (Homo sapiens) [9] = biological target: Torsin-1A (Homo sapiens) (UniProt O14656); experiment: small-molecule binders of mutant TOR1A in lysate, primary screen, cell lysate, small-molecule microarray, COS7 lysate, 635/667 nm fluorescence (AID 1150); settings: COS7 hTOR1A mutant lysate, 635 nm fluorescence, higher = more signal;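 further: score pools 667 nm emission and signal to noise measuring lysate protein binding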
# [10] = test system: Sonic hedgehog protein (Shh); experiment: small-molecule binders of Shh protein, primary screen, biochemical, small-molecule microarray, 635/667 nm fluorescence (AID 1151); settings: small-molecule microarray binding, 635 nm fluorescence; higher = more signal;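 further: Shh protein binding to compounds spotted on small-molecule microarray slides; score combines spot fluorescence intensity with signal-to-noise across triplicate slides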
# [11] = E. coli DRC41 culture turbidity changes, primary screen, E. coli filamentation inducer project, strain DRC41, OD650, 48 h (AID 1152);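 further: E. coli MC1000 strain DRC41 lacking acrAB efflux pump and sulA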; settings: E. coli DRC41 (acrAB sulA), higher = more signal, called active from +8 up or from −8 down
# [12] = small-molecule binders of probe aLefty1, primary screen, biochemical, small-molecule microarray, 635/667 nm fluorescence (AID 1153); settings: higher = more signal;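 further: score merges spot fluorescence with signal-to-noise ratio from the scanned slide images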
# [13] = PSAC antagonists in infected red cells, primary screen, cell-based, P. falciparum Indochina, OD700, 1 h (AID 1154); settings: P. falciparum Indochina infected RBC osmotic lysis, higher = more signal, called active from +8 up or from −8 down
# [14] = PSAC antagonists in infected red cells, primary screen, cell-based, P. falciparum Indochina, OD700, 2 h (AID 1155);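 further: lysis reports solute entry through the parasite surface anion channel PSAC; channel blockers reduce lysis of infected cells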; settings: P. falciparum Indochina infected erythrocytes, osmotic lysis OD700; higher = more signal, called active from +8 up or from −8 down
# [15] = osmotic lysis modulators in infected erythrocytes, primary screen, PSAC antagonist project, cell-based, P. falciparum Indochina, OD700, 3 h (AID 1156); settings: higher = more signal, called active from +8 up or from −8 down
# [16] = PSAC antagonists in infected red cells, primary screen, cell-based, P. falciparum Indochina, OD700, 18 h (AID 1157); settings: P. falciparum Indochina infected erythrocytes, osmotic lysis OD700, 18 h; higher = more signal, called active from +8 up or from −8 down
# [17] = modulators of S6 phosphorylation in cells, primary screen, cell-based, A549, cytoblot, luminescence, serum-stimulated (AID 1158); settings: A549 phospho-S6 cytoblot, 5 h, higher = more signal;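 further: serum-stimulated A549 lung adenocarcinoma cells; signal is phosphorylated S6 detected by cytoblot immunostaining with HRP secondary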
# [18] = biological target: NADPH oxidase 2 (Homo sapiens) (UniProt P04839); experiment: NOX2-dependent H2O2 signal modulators, primary screen, NOX inhibitor project, cell-based, HEK293-NOX2, PMA-stimulated, Amplex Red fluorescence (AID 1159); settings: 45 min, higher = more signal, called active from +8 up or from −8 down; further: test concentration not given here
# Sequence of NADPH oxidase 2 (Homo sapiens) (P04839 whole entry, looked up): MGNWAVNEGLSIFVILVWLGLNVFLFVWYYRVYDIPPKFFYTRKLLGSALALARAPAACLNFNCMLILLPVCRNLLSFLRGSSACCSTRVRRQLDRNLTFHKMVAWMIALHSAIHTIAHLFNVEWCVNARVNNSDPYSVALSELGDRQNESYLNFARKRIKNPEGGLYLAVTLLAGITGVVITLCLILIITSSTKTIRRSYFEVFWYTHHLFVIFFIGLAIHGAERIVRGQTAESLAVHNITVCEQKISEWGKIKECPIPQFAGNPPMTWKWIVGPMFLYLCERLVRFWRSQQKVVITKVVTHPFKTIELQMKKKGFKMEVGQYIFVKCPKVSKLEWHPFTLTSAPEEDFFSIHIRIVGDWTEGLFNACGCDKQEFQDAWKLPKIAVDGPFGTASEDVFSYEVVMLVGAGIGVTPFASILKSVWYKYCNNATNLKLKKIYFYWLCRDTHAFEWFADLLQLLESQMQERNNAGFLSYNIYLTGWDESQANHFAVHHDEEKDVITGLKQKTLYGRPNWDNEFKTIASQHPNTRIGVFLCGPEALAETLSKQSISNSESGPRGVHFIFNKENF
# [19] = biological target: NADPH oxidase 4 (Homo sapiens) (UniProt Q9NPH5); experiment: NOX4-dependent H2O2 signal modulators, primary screen, NOX inhibitor project, cell-based, HEK293-NOX4, tetracycline-induced, Amplex Red fluorescence (AID 1160); settings: 45 min, higher = more signal, called active from +8 up or from −8 down
# Sequence of NADPH oxidase 4 (Homo sapiens) (Q9NPH5 whole entry, looked up): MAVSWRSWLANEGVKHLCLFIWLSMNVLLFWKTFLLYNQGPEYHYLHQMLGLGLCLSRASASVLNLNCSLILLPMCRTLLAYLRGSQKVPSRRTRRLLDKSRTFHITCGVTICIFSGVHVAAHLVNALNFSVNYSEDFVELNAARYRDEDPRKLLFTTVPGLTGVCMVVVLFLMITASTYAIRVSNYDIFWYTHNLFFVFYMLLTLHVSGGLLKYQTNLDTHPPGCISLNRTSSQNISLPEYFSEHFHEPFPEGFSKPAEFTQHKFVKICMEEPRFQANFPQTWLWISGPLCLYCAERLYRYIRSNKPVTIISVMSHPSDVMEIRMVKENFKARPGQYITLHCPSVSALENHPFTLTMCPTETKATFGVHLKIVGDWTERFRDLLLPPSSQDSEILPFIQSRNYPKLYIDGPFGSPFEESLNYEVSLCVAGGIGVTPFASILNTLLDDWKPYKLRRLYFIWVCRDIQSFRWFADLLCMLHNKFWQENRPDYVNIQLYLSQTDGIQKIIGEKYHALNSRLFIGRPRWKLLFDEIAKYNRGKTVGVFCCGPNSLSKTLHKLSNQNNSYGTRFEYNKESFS
# [20] = biological target: NADPH oxidase 5 (Homo sapiens) (UniProt Q96PH1); experiment: NOX5-dependent H2O2 signal modulators, primary screen, NOX inhibitor project, cell-based, HEK293-NOX5, Amplex Red fluorescence (AID 1161); settings: HEK293-NOX5, ionomycin, 45 min, higher = more signal
# Sequence of NADPH oxidase 5 (Homo sapiens) (Q96PH1 whole entry, looked up): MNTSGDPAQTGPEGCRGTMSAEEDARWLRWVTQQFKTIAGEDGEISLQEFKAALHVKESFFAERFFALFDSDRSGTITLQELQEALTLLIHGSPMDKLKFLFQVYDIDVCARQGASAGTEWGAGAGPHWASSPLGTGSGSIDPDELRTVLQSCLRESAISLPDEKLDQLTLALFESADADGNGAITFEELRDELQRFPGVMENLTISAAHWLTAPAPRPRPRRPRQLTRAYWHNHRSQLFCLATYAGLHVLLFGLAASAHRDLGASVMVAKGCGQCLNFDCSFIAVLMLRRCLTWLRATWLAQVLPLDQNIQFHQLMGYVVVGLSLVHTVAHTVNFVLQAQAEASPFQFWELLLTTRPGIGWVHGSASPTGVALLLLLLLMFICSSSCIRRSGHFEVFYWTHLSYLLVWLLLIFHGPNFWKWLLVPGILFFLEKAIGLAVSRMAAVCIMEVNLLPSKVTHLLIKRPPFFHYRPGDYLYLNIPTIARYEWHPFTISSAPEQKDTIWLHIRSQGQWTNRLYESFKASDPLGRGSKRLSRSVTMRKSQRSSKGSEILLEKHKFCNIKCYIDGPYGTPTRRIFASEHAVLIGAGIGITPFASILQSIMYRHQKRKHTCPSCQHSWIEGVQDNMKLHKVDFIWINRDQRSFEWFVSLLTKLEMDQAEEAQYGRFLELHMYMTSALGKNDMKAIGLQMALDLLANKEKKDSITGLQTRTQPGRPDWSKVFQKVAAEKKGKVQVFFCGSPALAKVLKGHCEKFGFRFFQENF
SMILES,composite z-score [1],z-score [2],z-score [3],z-score [4],z-score [5],composite z-score [6],composite z-score [7],composite z-score (Torsin-1A (Homo sapiens) [8]),composite z-score (Torsin-1A (Homo sapiens) [9]),composite z-score [10],z-score [11],composite z-score [12],z-score [13],z-score [14],z-score [15],z-score [16],z-score [17],z-score [18],z-score [19],z-score [20]
CC(C)=CCCC(C)=CCON=C1C[C@@H](O)[C@@H](O)[C@@H]2[C@@H]3C(=O)N(C[C@@H]4CCCO4)C(=O)[C@@H]3CC[C@H]12,0.24,-0.296 (inactive),0.175 (inactive),-0.384 (inactive),0.174 (inactive),0.707,-0.162,1.4,1.33,1.67,-0.249 (inactive),-0.0501,2.57 (inactive),0.847 (inactive),0.193 (inactive),0.55 (inactive),0.659,0.0784 (inactive),0.256 (inactive),-2.11
CCOC(=O)[C@H](CC(C)C)NC(=O)CCC1CC(OC(=O)NCc2ccc3c(c2)OCO3)CC2(CCCC(COC(=O)NCCCN3CCCC3=O)O2)O1 (stereo not given in full),0.353,-0.255 (inactive),-0.767 (inactive),0.0167 (inactive),-0.413 (inactive),0.657,0.0154,0.232,0.92,1.74,0.015 (inactive),0.0004,1.08 (inactive),0.448 (inactive),-0.447 (inactive),0.003 (inactive),0.375,0.242 (inactive),0.187 (inactive),0.32
CCN1C(=O)[C@H]2[C@H]3[C@H](O)[C@H](O)CC(=O)[C@@H]3CC[C@H]2C1=O,0.0774,0.213 (inactive),-0.402 (inactive),-0.293 (inactive),-0.69 (inactive),0.253,-0.0719,-0.109,0.344,0.694,0.0972 (inactive),-0.149,-0.0937 (inactive),-0.0275 (inactive),-0.403 (inactive),-0.138 (inactive),-0.108,-1.19 (inactive),0.1 (inactive),0.0328
O=C(NN=C1C[C@@H](O)[C@@H](O)[C@@H]2[C@@H]3C(=O)N(C[C@@H]4CCCO4)C(=O)[C@@H]3CC[C@@H]12)OCc1ccccc1,0.0252,-0.746 (inactive),0.556 (inactive),0.694 (inactive),0.13 (inactive),-0.34,-0.242,2.6,2.72,0.604,0.828 (inactive),-0.24,0.423 (inactive),-1.35 (inactive),0.449 (inactive),-1.97 (inactive),2.18,-0.532 (inactive),0.554 (inactive),0.8
O=C1C[C@@H](O)[C@@H](O)[C@@H]2[C@@H]3C(=O)N(Cc4ccccc4)C(=O)[C@@H]3CC[C@@H]12,0.19,0.398 (inactive),-0.593 (inactive),1.06 (inactive),0.113 (inactive),0.413,0.0391,0.498,0.35,0.772,-0.861 (inactive),-0.0559,-0.0483 (inactive),0.141 (inactive),0.0313 (inactive),-0.014 (inactive),-0.224,1.04 (inactive),0.286 (inactive),-0.0644
CC(C)=CCCC(C)=CCON=C1C[C@@H](O)[C@@H](O)[C@@H]2[C@@H]3C(=O)N(c4ccc(F)cc4F)C(=O)[C@@H]3CC[C@H]12,-0.112,-5.27 (inactive),-0.206 (inactive),-1.2 (inactive),-0.358 (inactive),0.0534,-0.0178,-0.37,0.171,1.01,-0.061 (inactive),0.173,13.7 (active),0.545 (inactive),2.8 (inactive),-0.87 (inactive),-0.0997,-0.0501 (inactive),-1.83 (inactive),-4.58
COC(=O)[C@H](C)NC(=O)CCC1CC(OC(=O)NCc2ccc3c(c2)OCO3)CC2(CCCC(COC(=O)NCC3CCCCC3)O2)O1 (stereo not given in full),0.283,-0.643 (inactive),-0.112 (inactive),0.104 (inactive),1.35 (inactive),0.543,-0.0719,0.174,0.433,1.72,-0.23 (inactive),-0.0984,0.858 (inactive),-0.53 (inactive),-0.508 (inactive),-0.167 (inactive),0.224,-0.373 (inactive),0.62 (inactive),-0.651
O=C(C=Cc1ccc2c(c1)OCO2)c1ccc(F)cc1,0.239,-1.25 (inactive),0.583 (inactive),1.28 (inactive),0.362 (inactive),1.32,0.259,0.245,-0.397,2.05,-0.394 (inactive),0.0685,20.7 (active),3.22 (inactive),-0.0309 (inactive),0.47 (inactive),-0.41,1.75 (inactive),-2 (inactive),-1.56
